Results: PubChem BioAssay (NCATS)
Inconclusive results are not listed. Active and inactive are the calls of the source. Unless noted, calls follow the shape of the dose curve; as a rule, active = well fitted curve in the direction sought with a large enough effect; inconclusive = small, poorly fitted or top-dose-only effect, or another doubt; inactive = no such curve, though single readings can be large; an effect the other way counts as inactive or inconclusive.

What was measured:
[1] = qHTS for compounds that reverse cellular toxicity of Amyloid beta (A-beta) peptide in yeast: LOPAC Validation Assay (AID 720559); details: Potency: rescue of growth toxicity;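 also: plate controls were DMSO for no effect and equimolar ferric chloride plus clioquinol rescue for full effect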
In short: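 Activity is expressed relative to DMSO and an equimolar ferric chloride/clioquinol mix. Compounds were pinned into medium with A-beta-expressing yeast, grown 48 hr at 30 C, then read by absorbance at 600 nm.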

[2] = qHTS for Activators of Parkin Expression: LOPAC Validation Assay (NLuc Reporter) (AID 720572;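 also: 0% = DMSO and 100% = positive control compound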)
In short: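 Neuronal line stably carrying a FLuc/NLuc coincidence reporter under the Parkin promoter, seeded 24 h, then dosed in 7-point series for 24 h at 37 C. NLuc luminescence read after FLuc; normalized to DMSO and positive control (100%).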

[3] = qHTS for Activators of Parkin Expression: LOPAC Validation Assay (FLuc Reporter) (AID 720573;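 also: 0% = DMSO and 100% = positive control compounds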)
In short: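 A neuronal cell line harbouring FLuc and NLuc reporters behind the Parkin promoter was exposed to compounds for 24 h. Firefly luciferase signal, measured after 10 min with detection reagent, was scaled to DMSO and positive-control wells.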

[4] = target: T1, Hexokinase-4 (Homo sapiens) + Glucokinase regulatory protein (Homo sapiens) (UniProt P35557+Q14397); assay: qHTS assay for inhibitors of recombinant human GCK-GKRP interaction: Diaphorase-coupled assay (AID 743205)
T1 sequence (P35557 whole entry, looked up): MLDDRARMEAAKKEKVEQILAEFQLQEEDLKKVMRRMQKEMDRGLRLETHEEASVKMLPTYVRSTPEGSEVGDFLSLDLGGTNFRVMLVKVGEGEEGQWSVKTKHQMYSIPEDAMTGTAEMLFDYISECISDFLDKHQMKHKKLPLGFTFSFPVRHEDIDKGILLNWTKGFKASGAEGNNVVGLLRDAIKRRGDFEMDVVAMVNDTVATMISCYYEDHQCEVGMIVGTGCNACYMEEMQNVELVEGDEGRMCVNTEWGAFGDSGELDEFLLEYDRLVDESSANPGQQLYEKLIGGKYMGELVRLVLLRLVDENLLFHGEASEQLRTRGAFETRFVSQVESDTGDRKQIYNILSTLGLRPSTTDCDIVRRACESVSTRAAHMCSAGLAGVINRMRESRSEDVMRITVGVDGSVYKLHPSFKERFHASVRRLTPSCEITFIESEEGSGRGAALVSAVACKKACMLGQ
T1 sequence (Q14397 whole entry, looked up): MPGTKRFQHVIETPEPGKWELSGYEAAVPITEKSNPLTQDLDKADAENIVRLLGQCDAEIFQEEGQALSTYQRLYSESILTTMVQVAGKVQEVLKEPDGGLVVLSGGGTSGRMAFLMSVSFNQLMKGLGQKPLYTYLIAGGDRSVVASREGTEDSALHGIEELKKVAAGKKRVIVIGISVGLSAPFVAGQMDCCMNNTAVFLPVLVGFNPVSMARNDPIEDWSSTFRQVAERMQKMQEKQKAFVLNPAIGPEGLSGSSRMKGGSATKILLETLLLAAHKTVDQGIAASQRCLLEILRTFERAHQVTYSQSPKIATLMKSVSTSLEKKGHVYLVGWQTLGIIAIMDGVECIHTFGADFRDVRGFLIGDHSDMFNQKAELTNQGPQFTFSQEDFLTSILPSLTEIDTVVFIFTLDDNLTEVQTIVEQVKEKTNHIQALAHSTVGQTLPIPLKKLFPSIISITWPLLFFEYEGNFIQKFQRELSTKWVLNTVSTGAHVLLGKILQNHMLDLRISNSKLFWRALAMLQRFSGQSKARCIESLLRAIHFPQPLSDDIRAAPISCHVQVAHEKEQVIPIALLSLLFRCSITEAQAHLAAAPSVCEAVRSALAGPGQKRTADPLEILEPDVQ
In short: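 Inhibitors of the GCK–GKRP complex relieve GKRP suppression of GCK, detected through a G6PDH–diaphorase cascade reducing resazurin. Human GST-GCK and FLAG-GKRP are used at 10 nM with 5 mM glucose and 0.4 mM ATP.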

[5] = target: T1, Hexokinase-4 (Homo sapiens) + Glucokinase regulatory protein (Homo sapiens); assay: qHTS assay for inhibitors of recombinant human GCK-GKRP interaction: ADP-Glo assay (AID 743206);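 also: plate controls were DMSO plus enzyme for no effect and no enzyme for full effect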
In short: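 GST-GCK and FLAG-GKRP (15 nM each in the dispensed mix, with 2 uM S6P) react with 0.4 mM ATP and 5 mM glucose (final) in Hepes pH 7.6 for 60 min at room temperature. ADP is measured by ADP-Glo luminescence.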

[6] = target: T1, Hexokinase-4 (Homo sapiens) + Glucokinase regulatory protein (Homo sapiens); assay: qHTS assay for inhibitors of recombinant human GCK-GKRP interaction: HTRF assay (AID 743207);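 also: 0% = DMSO with GCK present and -100% = DMSO wells lacking GCK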
In short: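 Steps: dispense GCK–GKRP complex (5 nM each, GST- and FLAG-tagged) with 2 uM S6P; pin in compounds; add XL665/Eu-cryptate-labelled antibodies; incubate 60 min at room temperature; read time-resolved FRET at 665 and 615 nm.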

[7] = qHTS assay for small molecule agonists of the antioxidant response element (ARE) signaling pathway measured by Nrf2-dependant transcriptional activity (AID 720636; active = well fitted curve in the direction sought with a large enough effect in the repeat runs; an effect the other way counts as inactive or inconclusive; also: % of control where 0% means no effect)
In short: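 ARE-luc HepG2 cells carrying an Nrf2-responsive luciferase reporter, in medium with 1% dialyzed FBS, exposed to compound for 16 hr at 37 C, 5% CO2. Luminescence read 30 min after ONE-Glo addition.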

[8] = qHTS assay for small molecule antagonists of the retinoid-related orphan receptor gamma (ROR-gamma) signaling pathway - cell viability counter screen (AID 720652; active = well fitted curve in the direction sought with a large enough effect in the repeat runs; an effect the other way counts as inactive or inconclusive;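 also: series mostly up to about 92 µM; compound exposure lasted 16 hr before ATP read; % is scaled to controls: 0 for no effect and ±100 for the full control effect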)
In short: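 Luminescence from CellTiter-Glo after 30 min at room temperature reported cellular ATP as the cytotoxicity measure. Cells were the CHO reporter line with doxycycline-induced ROR-gamma expression, exposed to compound for 16 hr at 37 C.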

[9] = qHTS assay for small molecule agonists of the antioxidant response element (ARE) signaling pathway measured by Nrf2-dependant transcriptional activity - cell viability counter screen (AID 720653; active = well fitted curve in the direction sought with a large enough effect in the repeat runs; an effect the other way counts as inactive or inconclusive; also: % is scaled to controls: 0 for no effect and ±100 for the full control effect); details: ARE-bla HepG2 viability, CellTiter-Glo ATP luminescence, 16 h; max response: active compounds read low
In short: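 ARE-bla HepG2 cells (2,000/well) rested 5 hrs at 37C/5% CO2, then exposed to compounds in DMSO for 16 hrs. Viability was read in the same wells as intracellular ATP by luminescence, 30 min at room temperature after reagent addition.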

[10] = qHTS Assay for Identifying Gametocytocidal Compounds (AID 743244);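 also: % is scaled to controls: 0 for no effect and ±100 for the full control effect; actives lower the fluorescent signal which means gametocytes are killed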; details: P. falciparum 3D7 stage III-V gametocytes, alamarBlue, 72 h; max response: active compounds read low
In short: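 Late gametocytes (III–V), P. falciparum 3D7; 72 h drug, then 24 h alamarBlue; resazurin reduction read by fluorescence.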

CCOC(=O)N1CCN(/[N+]([O-])=N/Oc2ccc([N+](=O)[O-])cc2[N+](=O)[O-])CC1
inactive: Potency [1] | Potency [2] | Potency [3] | outcome [4] | Potency [5] | Potency [6]

CN(C)CCC(c1ccc(Cl)cc1)c1ccccn1 (stereo not drawn)
inactive: Potency [1] | Potency [2] | Potency [3] | Potency [7] | Potency [8] | max response [9] -2.73% | outcome [4] | Potency [5] | Potency [6]

C[N+]1(C)CCC(OC(=O)C(c2ccccc2)c2ccccc2)CC1
inactive: Potency [1] | Potency [2] | Potency [3] | outcome [4] | Potency [5]

Cc1ccc(C(=O)O[C@H](C(=O)O)[C@@H](OC(=O)c2ccc(C)cc2)C(=O)O)cc1 (tested in a mixture with another compound)
inactive: Potency [1] | Potency [2] | Potency [3] | outcome [4] | Potency [5] | Potency [6] | max response [10] -5.55%

CN1[C@@H](CC(=O)c2ccccc2)CCC[C@H]1C[C@H](O)c1ccccc1
inactive: Potency [1] | Potency [2] | Potency [3] | outcome [4] | Potency [5] | Potency [6]

CNCC[C@H](Oc1ccc(C(F)(F)F)cc1)c1ccccc1
inactive: Potency [1] | Potency [2] | Potency [3] | outcome [4] | Potency [5] | Potency [6]

NS(=O)(=O)C#Cc1ccccc1
inactive: Potency [1] | Potency [2] | Potency [3] | outcome [4] | Potency [5] | Potency [6]

CC1(C)CCC=[N+]1[O-]
inactive: Potency [1] | Potency [2] | Potency [3] | outcome [4] | Potency [5] | Potency [6] | max response [10] 7.42%

CCCn1c(=O)c2[nH]c(-c3ccc(OCC(=O)NCCN)cc3)nc2n(CCC)c1=O
inactive: Potency [1] | Potency [2] | Potency [3] | outcome [4] | Potency [5] | Potency [6]
